# Assay results from article PMC7862700, “An all-to-all approach to the identification of sequence-specific readers for epigenetic DNA modifications on cytosine”.
# Key:
# Experiment in all cases: DAPPL (digital affinity profiling via proximity ligation, sequencing); 10 mM Tris-HCl pH 7.5, 50 mM NaCl, 1 mM DTT, 4% glycerol, room temperature, 30 min; GST-TFs on glutathione beads, 16-mer random dsDNA library, 0.1% formaldehyde crosslink after washing; high values mean tight binding
# Settings in all cases: protein: recombinant; tags: N-terminal GST; dsDNA, one strand shown
# [1] = molecular target: T1, FLI1 (Homo sapiens, UniProt Q01543 1-452)
# T1 sequence: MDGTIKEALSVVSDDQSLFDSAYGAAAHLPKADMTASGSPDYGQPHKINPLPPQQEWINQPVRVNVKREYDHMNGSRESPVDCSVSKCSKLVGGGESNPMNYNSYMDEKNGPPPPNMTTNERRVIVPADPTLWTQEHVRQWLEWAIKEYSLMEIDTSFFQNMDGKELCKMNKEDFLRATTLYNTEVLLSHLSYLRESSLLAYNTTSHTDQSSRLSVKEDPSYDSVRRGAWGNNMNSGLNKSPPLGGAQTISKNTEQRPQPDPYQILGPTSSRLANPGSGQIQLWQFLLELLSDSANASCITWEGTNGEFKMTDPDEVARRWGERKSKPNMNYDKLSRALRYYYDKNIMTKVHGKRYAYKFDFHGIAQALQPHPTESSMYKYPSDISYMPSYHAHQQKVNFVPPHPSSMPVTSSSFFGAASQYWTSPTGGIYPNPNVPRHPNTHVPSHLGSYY
# Procedure, shortened: (§1)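 A tag-only sample was pooled with DNA-barcoded human transcription factors that had been expressed in yeast as GST fusions and captured on glutathione beads. The pools were incubated for 30 min at room temperature with 200 nmole of a random double-stranded 16-mer DNA library in Tris/NaCl/DTT/glycerol buffer, then washed, crosslinked with 0.1% formaldehyde, proximity-ligated (BsaI/T4 ligase, 1 h, 37 °C), PCR-amplified and sequenced on an Illumina NextSeq500. Binding signal is each hexamer's read frequency for a factor divided by its frequency for the tag-only sample.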
# [2] = molecular target: T2, ELK1 (Homo sapiens, UniProt P19419 1-428)
# T2 sequence: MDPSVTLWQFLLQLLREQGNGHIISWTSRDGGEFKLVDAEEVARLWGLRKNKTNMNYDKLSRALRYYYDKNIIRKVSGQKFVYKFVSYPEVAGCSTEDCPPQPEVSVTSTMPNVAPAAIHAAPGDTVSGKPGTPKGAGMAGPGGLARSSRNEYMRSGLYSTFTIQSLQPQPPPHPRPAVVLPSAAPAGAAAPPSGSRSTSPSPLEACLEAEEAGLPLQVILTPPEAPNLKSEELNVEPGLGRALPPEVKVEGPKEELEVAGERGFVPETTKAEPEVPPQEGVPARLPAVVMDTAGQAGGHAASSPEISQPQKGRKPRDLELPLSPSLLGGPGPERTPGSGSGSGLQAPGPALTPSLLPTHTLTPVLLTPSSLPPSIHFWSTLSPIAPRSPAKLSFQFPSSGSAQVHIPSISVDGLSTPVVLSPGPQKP
# Procedure, shortened: as §1
# [3] = molecular target: T3, GABPA (Homo sapiens, UniProt Q06546 1-454)
# T3 sequence: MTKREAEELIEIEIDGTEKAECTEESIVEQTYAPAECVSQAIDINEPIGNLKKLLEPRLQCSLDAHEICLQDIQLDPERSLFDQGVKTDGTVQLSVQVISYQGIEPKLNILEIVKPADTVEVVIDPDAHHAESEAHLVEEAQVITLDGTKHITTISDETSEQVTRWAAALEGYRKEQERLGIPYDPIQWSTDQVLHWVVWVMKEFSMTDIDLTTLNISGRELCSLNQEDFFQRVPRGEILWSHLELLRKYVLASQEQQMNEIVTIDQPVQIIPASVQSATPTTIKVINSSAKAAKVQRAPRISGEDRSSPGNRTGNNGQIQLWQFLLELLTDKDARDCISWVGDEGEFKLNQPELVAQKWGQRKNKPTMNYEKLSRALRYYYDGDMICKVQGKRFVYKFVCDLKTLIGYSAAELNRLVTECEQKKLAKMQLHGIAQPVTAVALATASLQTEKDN
# Procedure, shortened: as §1
# [4] = molecular target: T4, ERG (Homo sapiens, UniProt P11308 1-479)
# T4 sequence: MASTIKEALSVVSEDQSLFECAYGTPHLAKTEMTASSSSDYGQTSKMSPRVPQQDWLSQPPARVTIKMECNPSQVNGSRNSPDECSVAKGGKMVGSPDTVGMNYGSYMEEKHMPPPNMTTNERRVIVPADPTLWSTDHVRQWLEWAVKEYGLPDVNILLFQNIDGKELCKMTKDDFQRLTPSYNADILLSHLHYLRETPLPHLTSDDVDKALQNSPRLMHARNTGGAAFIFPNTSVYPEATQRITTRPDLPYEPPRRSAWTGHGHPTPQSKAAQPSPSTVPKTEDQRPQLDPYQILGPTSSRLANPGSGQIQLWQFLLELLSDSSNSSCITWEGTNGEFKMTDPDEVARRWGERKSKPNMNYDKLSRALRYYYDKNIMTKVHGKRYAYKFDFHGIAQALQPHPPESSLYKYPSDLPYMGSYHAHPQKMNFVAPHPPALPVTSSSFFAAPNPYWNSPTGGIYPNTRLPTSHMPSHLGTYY
# Procedure, shortened: as §1
# [5] = molecular target: ELF1 (Homo sapiens, UniProt P32519 1-619)
# Procedure, shortened: as §1
# [6] = molecular target: T5, EHF (Homo sapiens, UniProt Q9NZC4 1-300)
# T5 sequence: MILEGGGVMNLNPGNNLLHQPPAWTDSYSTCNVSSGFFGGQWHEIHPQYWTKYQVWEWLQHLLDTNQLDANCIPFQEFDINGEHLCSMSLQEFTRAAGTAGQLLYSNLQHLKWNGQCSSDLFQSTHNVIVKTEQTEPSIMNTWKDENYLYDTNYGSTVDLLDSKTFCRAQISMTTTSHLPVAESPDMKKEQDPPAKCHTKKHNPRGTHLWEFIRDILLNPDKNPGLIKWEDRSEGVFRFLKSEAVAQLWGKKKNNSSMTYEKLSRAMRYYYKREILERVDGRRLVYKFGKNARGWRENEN
# Procedure, shortened: as §1
# [7] = molecular target: SPI1 (Homo sapiens, UniProt P17947 1-270)
# Procedure, shortened: as §1
# [8] = molecular target: SPIB (Homo sapiens, UniProt Q01892 1-262)
# Procedure, shortened: as §1
# [9] = molecular target: T6, ELK3 (Homo sapiens, UniProt P41970 1-407)
# T6 sequence: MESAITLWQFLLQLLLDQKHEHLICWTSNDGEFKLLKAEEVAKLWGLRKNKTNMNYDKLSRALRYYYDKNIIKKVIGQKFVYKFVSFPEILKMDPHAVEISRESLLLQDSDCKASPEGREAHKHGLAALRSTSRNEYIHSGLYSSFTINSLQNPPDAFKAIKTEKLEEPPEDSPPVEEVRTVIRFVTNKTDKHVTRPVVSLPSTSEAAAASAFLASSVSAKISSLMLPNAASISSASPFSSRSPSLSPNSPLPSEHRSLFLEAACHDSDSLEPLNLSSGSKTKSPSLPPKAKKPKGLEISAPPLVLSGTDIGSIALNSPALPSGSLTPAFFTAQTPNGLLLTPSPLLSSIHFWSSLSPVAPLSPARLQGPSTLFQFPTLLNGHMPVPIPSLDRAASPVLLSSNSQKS
# Procedure, shortened: as §1
# ELF1, sequence (P32519 whole entry): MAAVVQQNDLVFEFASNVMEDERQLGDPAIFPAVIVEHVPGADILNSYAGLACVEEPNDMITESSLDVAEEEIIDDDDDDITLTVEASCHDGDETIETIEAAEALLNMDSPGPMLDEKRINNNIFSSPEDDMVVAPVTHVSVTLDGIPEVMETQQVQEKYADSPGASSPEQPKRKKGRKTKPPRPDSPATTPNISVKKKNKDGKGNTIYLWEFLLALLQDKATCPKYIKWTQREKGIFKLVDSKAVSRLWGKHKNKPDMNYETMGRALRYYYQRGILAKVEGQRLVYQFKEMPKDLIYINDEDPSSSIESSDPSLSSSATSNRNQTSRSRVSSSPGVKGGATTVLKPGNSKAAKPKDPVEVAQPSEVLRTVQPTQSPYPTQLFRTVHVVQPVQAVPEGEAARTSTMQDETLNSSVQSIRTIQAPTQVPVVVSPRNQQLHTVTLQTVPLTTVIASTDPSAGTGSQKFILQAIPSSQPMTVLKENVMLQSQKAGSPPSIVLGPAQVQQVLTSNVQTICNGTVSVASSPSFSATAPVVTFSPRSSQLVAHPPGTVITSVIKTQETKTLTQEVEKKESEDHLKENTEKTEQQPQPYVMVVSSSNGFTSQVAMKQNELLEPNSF
# SPIB, sequence (Q01892 whole entry): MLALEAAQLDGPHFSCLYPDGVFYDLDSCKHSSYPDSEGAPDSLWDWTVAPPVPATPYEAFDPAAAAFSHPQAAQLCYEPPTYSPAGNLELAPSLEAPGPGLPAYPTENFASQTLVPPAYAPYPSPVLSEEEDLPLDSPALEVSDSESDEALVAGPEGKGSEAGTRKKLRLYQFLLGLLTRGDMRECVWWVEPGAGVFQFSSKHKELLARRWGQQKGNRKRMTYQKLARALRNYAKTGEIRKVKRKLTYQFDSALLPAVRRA
sequence,measurement,setting,value
TTGGTG,binding signal,[1],"1.35 fold enrichment (6-mer frequency, TF over GST control)"
same,binding signal,[2],"1.21 fold enrichment (6-mer frequency, TF over GST control)"
same,binding signal,[3],"1.42 fold enrichment (6-mer frequency, TF over GST control)"
same,binding signal,[4],"1.23 fold enrichment (6-mer frequency, TF over GST control)"
same,binding signal,[5],"1.3 fold enrichment (6-mer frequency, TF over GST control)"
same,binding signal,[6],"1.43 fold enrichment (6-mer frequency, TF over GST control)"
same,binding signal,[7],"1.22 fold enrichment (6-mer frequency, TF over GST control)"
same,binding signal,[8],"1.22 fold enrichment (6-mer frequency, TF over GST control)"
same,binding signal,[9],"1.55 fold enrichment (6-mer frequency, TF over GST control)"
